{"source": "PubChem BioAssay AID434970", "about": "(Sanford-Burnham Center for Chemical Genomics, 2010)", "note": "In all, about 11,000 compounds went through this assay and about 310 (2.8%) were called active. Rule as the data show it: active = activity change below about -85%; inactive = the rest. Many of the other results were omitted from the sample, so actives are more common in it than they were."}
{"tested_on": "intestinal alkaline phosphatase [Mus musculus]", "experiment": "activators of mouse IAP, confirmation, biochemical, luminescence, single concentration (AID 434970)", "settings": "purified mouse IAP, CDP-Star luminescence, 30 min, at 10 µM; activation factor: measured here: IAP activation factor, stronger effect = higher value; activity change, negative = activation: stronger effect = lower value"}
{"smiles": "O=C(CN1CCN(Cc2ccc(Cl)cc2)CC1)N/N=C/c1ccncc1", "activation factor": 0.975, "activity change, negative = activation": "2.5% (inactive)"}
{"smiles": "O=C(c1ccco1)N1CCN(CC(O)Cn2c3ccccc3c3ccccc32)CC1", "note": "(configuration not stated)", "activation factor": 0.97, "activity change, negative = activation": "2.95% (inactive)"}
{"smiles": "CC(C)NC(=O)N(C)C[C@H]1Oc2ccc(NC(=O)Nc3ccc(C(F)(F)F)cc3)cc2C(=O)N([C@H](C)CO)C[C@@H]1C", "activation factor": 1.96, "activity change, negative = activation": "-96.3% (inactive)"}
{"smiles": "CCn1nnnc1SCC(=O)Nc1ccc2c(c1)OCO2", "activation factor": 0.992, "activity change, negative = activation": "0.8% (inactive)"}
{"smiles": "CC(C)COc1ccc(CNC(=S)NCc2ccccc2)cc1", "activation factor": 1.12, "activity change, negative = activation": "-11.7% (inactive)"}
{"smiles": "O=C(NC1CCCC1)C(c1ccc(F)cc1)N(Cc1ccc(F)cc1)C(=O)c1ccn[nH]1", "note": "(configuration not stated)", "activation factor": 2.05, "activity change, negative = activation": "-105% (active)"}
{"smiles": "Cc1cc(C)cc(NC2=NC3(CCCCC3)N=C(N)N2)c1", "activation factor": 3.22, "activity change, negative = activation": "-222% (active)"}
{"smiles": "O=C(O)c1ccccc1NC(=S)NC(NC(=O)c1ccccc1[N+](=O)[O-])C(Cl)(Cl)Cl", "note": "(configuration not stated)", "activation factor": 0.83, "activity change, negative = activation": "17% (inactive)"}
{"smiles": "CCN(CC)S(=O)(=O)c1ccc(Cl)c(C(=O)Oc2cccnc2)c1", "activation factor": 0.919, "activity change, negative = activation": "8.05% (inactive)"}
{"smiles": "O=C(c1ccc(F)cc1)N1CCN(Cc2ccccc2Br)CC1", "activation factor": 0.984, "activity change, negative = activation": "1.55% (inactive)"}
{"smiles": "Cc1c(C(=O)NCC2COc3ccccc3O2)oc2ccc(S(=O)(=O)N3CCOCC3)cc12", "note": "(configuration not stated)", "activation factor": 1.07, "activity change, negative = activation": "-6.7% (inactive)"}
{"smiles": "O=C(Nc1cnn(Cc2ccccc2)c1)NC12CC3CC(CC(C3)C1)C2", "activation factor": 2.05, "activity change, negative = activation": "-105% (active)"}
{"smiles": "COc1ccc(C2/C=C\\CN(C(=O)OCC3c4ccccc4-c4ccccc43)CC(=O)N2Cc2cccc(F)c2)cc1", "note": "(configuration not stated)", "activation factor": 1.1, "activity change, negative = activation": "-10.4% (inactive)"}
{"smiles": "Cc1sc2nc(SCC(=O)Nc3c(C)n(C)n(-c4ccccc4)c3=O)n(C)c(=O)c2c1C", "activation factor": 0.771, "activity change, negative = activation": "22.9% (inactive)"}
{"smiles": "O=C(NCCNS(=O)(=O)c1ccccc1)c1cc(OCC(F)(F)F)ccc1OCC(F)(F)F", "activation factor": 1.09, "activity change, negative = activation": "-9.5% (inactive)"}
{"smiles": "COc1cccc(-c2nn(-c3ccccc3)cc2C(=O)NCC(=O)O)c1", "activation factor": 1.08, "activity change, negative = activation": "-8.2% (inactive)"}
{"smiles": "CCc1ccc(NC(=O)C2CCN(S(=O)(=O)c3ccc4c(c3)CC(C)N4C(C)=O)CC2)cc1", "note": "(configuration not stated)", "activation factor": 1.49, "activity change, negative = activation": "-48.7% (inactive)"}
{"smiles": "CC[C@]12c3[nH]c4ccc(Cl)cc4c3CCN1C(=O)[C@@H](CC(=O)NCC13CC4CC(CC(C4)C1)C3)C[C@@H]2C(=O)N1CCN(C(=O)c2ccco2)CC1", "activation factor": 1.1, "activity change, negative = activation": "-9.55% (inactive)"}
{"smiles": "COc1ccc(OC)c(N)c1", "activation factor": 0.877, "activity change, negative = activation": "12.3% (inactive)"}
{"smiles": "CCOc1ccc(CN2CCC(n3nccc3NC(=O)CCCc3ccccc3)CC2)cc1", "activation factor": 1.83, "activity change, negative = activation": "-83% (inactive)"}
{"smiles": "C#CCOCCOCCOCCNc1nc(N2CCN(C(=O)CCCCCCCCCCNC(=O)[C@H](CCCCN)n3cc(CCO)nn3)CC2)nc(N2CCN(C(=O)CCCCCCCCCCNC(=O)[C@H](CCCN=C(N)N)n3cc(C[C@@H](C)CC)nn3)CC2)n1", "activation factor": 3.04, "activity change, negative = activation": "-204% (active)"}
{"smiles": "CCOc1cccc(CN2CCC(n3nccc3NC(=O)CCCc3ccccc3)CC2)c1", "activation factor": 2.3, "activity change, negative = activation": "-130% (active)"}
{"smiles": "O=C(Nc1cccc(F)c1)C1CC(=O)N(c2ccc(Cl)cc2)C1", "note": "(configuration not stated)", "activation factor": 1.07, "activity change, negative = activation": "-7.45% (inactive)"}
{"smiles": "CCN(CC)S(=O)(=O)c1ccc2c(c1)nc(SCc1nc3ccsc3c(=O)[nH]1)n2CC", "activation factor": 0.992, "activity change, negative = activation": "0.85% (inactive)"}
{"smiles": "CC[C@]1(C(=O)OC)[C@H]2C(=O)N(C)C(=O)[C@H]2[C@H]2CN=C(SCc3ccc(C#N)cc3)N21", "activation factor": 1.07, "activity change, negative = activation": "-6.55% (inactive)"}
{"smiles": "CCOC(=O)c1ccc(NC(=O)C2CCN(S(=O)(=O)CC)CC2)cc1", "activation factor": 0.952, "activity change, negative = activation": "4.8% (inactive)"}
{"smiles": "CCOC(=O)CCc1c(C)c(C#N)c2nc3ccccc3n2c1-n1cnc2ccccc21", "activation factor": 1.02, "activity change, negative = activation": "-1.8% (inactive)"}
{"smiles": "COc1ccc(S(=O)(=O)Nc2ccccc2)cc1OC", "activation factor": 0.947, "activity change, negative = activation": "5.35% (inactive)"}
{"smiles": "S=C(Nc1ccc(Cl)c(Cl)c1)NC1CCN(Cc2ccccc2)CC1", "activation factor": 1.63, "activity change, negative = activation": "-62.7% (inactive)"}
{"smiles": "CSc1ccc(CN2CCC(n3nccc3NC(=O)CCCc3ccccc3)CC2)cc1", "activation factor": 2.27, "activity change, negative = activation": "-126% (active)"}
{"smiles": "CCN1CCN(C(=O)CN(c2ccccc2C)S(C)(=O)=O)CC1", "activation factor": 1.04, "activity change, negative = activation": "-3.5% (inactive)"}
{"smiles": "COC(=O)[C@H](CCSC)NC(=O)Cn1cnc(C(=O)Nc2ccc(C)c(C)c2)n1", "activation factor": 0.956, "activity change, negative = activation": "4.35% (inactive)"}
{"smiles": "CCn1nnnc1SCC(=O)c1cccc(OC)c1", "activation factor": 0.96, "activity change, negative = activation": "4.05% (inactive)"}
{"smiles": "CCOc1ccc(NC(=O)CS(=O)CC(=O)NC2CCCc3ccccc32)cc1", "note": "(configuration not stated)", "activation factor": 1, "activity change, negative = activation": "-0.45% (inactive)"}
{"smiles": "C[C@H](CO)N1C[C@H](C)[C@@H](CN(C)S(C)(=O)=O)Oc2ccc(NC(=O)Nc3ccc(C(F)(F)F)cc3)cc2C1=O", "activation factor": 1.83, "activity change, negative = activation": "-83.2% (inactive)"}
{"smiles": "COc1ccc2cc(C[C@@H]3CC[C@@H](CNC(N)=O)O3)ccc2c1", "activation factor": 0.994, "activity change, negative = activation": "0.55% (inactive)"}
{"smiles": "O=C(NCCCCc1ccccc1)Nc1cccc(F)c1", "activation factor": 2.29, "activity change, negative = activation": "-129% (active)"}
{"smiles": "O=C1c2ccccc2[C@@H]2C[C@@H](O)[C@H](Nc3cccc(Cl)n3)CCN12", "activation factor": 1.01, "activity change, negative = activation": "-0.85% (inactive)"}
{"smiles": "O=C(Nc1cccc(C(F)(F)F)c1)NC1CCN(S(=O)(=O)c2ccc(F)cc2)CC1", "activation factor": 1.81, "activity change, negative = activation": "-81.5% (inactive)"}
{"smiles": "O=C(Nc1ccc(S(=O)(=O)N2CCOCC2)cc1)C1CCCCC1", "activation factor": 0.984, "activity change, negative = activation": "1.6% (inactive)"}
{"smiles": "O=C(NCc1cccs1)C(NS(=O)(=O)c1cccc2nsnc12)c1ccccc1", "note": "(configuration not stated)", "activation factor": 0.974, "activity change, negative = activation": "2.65% (inactive)"}
{"smiles": "CSCCC(NC(=O)c1ccc(=O)n(C)n1)c1nc2ccccc2[nH]1", "note": "(configuration not stated)", "activation factor": 0.931, "activity change, negative = activation": "6.9% (inactive)"}
{"smiles": "COCc1c(C)cc(C)c(/C=N/O)c1C", "activation factor": 0.951, "activity change, negative = activation": "4.9% (inactive)"}
{"smiles": "Cc1ccc(CNC(=O)C2(NC(=O)Nc3ccc(C)cc3)CCCCC2)cc1", "activation factor": 2.98, "activity change, negative = activation": "-198% (active)"}
{"smiles": "FC(F)Sc1ccc(NC(=S)NCc2ccccc2)cc1", "activation factor": 1.27, "activity change, negative = activation": "-26.5% (inactive)"}
{"smiles": "COc1cccc(NC(=O)CC2COc3ccccc3O2)c1", "note": "(configuration not stated)", "activation factor": 1.15, "activity change, negative = activation": "-15% (inactive)"}
{"smiles": "C#CCOCCOCCOCCNc1nc(N2CCN(C(=O)CCCCCCCCCCNC(=O)Cn3cc(C[C@@H](C)O)nn3)CC2)nc(N2CCN(C(=O)CCCCCCCCCCNC(=O)[C@@H]([C@H](C)CC)n3cc(CCCCCN)nn3)CC2)n1", "activation factor": 5.59, "activity change, negative = activation": "-459% (active)"}
{"smiles": "C[C@H](CO)N1C[C@H](C)[C@@H](CN(C)C(=O)Nc2ccccc2)Oc2ccc(NC(=O)Nc3ccc4c(c3)OCO4)cc2C1=O", "activation factor": 2.17, "activity change, negative = activation": "-117% (active)"}
{"smiles": "COc1ccc(N2C(=O)C3CCCN3C2c2ccccc2)cc1Cl", "note": "(configuration not stated)", "activation factor": 0.895, "activity change, negative = activation": "10.5% (inactive)"}
{"smiles": "O=c1ccc(NS(=O)(=O)c2ccc(Cl)cc2)cn1Cc1ccc(Cl)c(Cl)c1", "activation factor": 0.948, "activity change, negative = activation": "5.2% (inactive)"}
{"smiles": "Cn1cc(NC(=O)Nc2ccc(C(F)(F)F)cc2)c(C(F)(F)F)n1", "activation factor": 1.86, "activity change, negative = activation": "-86.1% (inactive)"}
